About 79,000 compounds went through this panel and 15% of them were active in at least one assay; those are over-represented in the sample as a whole. Calls of active or inactive are those of the source. No stated cut-off is given here; in the data, active means growth inhibition above about 70%; inactive means the rest.
Assays:
[1] = NCI Yeast Anticancer Drug Screen. Data for the rad50 strain (AID 155);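 further: 0% = growth of vehicle-only cultures of the same strain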; details: S. cerevisiae rad50 strain growth inhibition, active compounds read high
How it was run: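 Growth of the mutant yeast was measured after compound exposure and referenced to vehicle-treated cultures.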

[2] = NCI Yeast Anticancer Drug Screen. Data for the mec2-1 strain (AID 157); details: S. cerevisiae mec2-1 strain, active compounds read high
How it was run: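 Vehicle-treated cultures served as reference for growth inhibition of compound-exposed mec2-1 yeast.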

[3] = NCI Yeast Anticancer Drug Screen. Data for the sgs1 mgt1 strain (AID 161);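 further: 0% = growth of cultures given vehicle only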; details: S. cerevisiae sgs1 mgt1 strain, active compounds read high
How it was run: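 Read-out: growth inhibition vs vehicle controls. Cells: mutant yeast strain deficient in DNA damage repair.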

[4] = NCI Yeast Anticancer Drug Screen. Data for the cln2 rad14 strain (AID 165);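 further: 0% = growth equal to vehicle treated cultures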; details: S. cerevisiae cln2 rad14 strain, active compounds read high
How it was run: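 Each compound was tested on cln2 rad14 yeast. Inhibition of growth was calculated against vehicle-exposed controls.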

[5] = NCI Yeast Anticancer Drug Screen. Data for the bub3 strain (AID 167); details: S. cerevisiae bub3 mutant strain, active compounds read high
How it was run: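 Whole-cell yeast assay. The mutant strain was incubated with compounds, and growth inhibition was determined by comparison with vehicle-treated cells.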

[6] = NCI Yeast Anticancer Drug Screen. Data for the mlh1 rad18 strain (AID 175); details: S. cerevisiae mlh1 rad18 strain growth inhibition, active compounds read high
How it was run: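 Vehicle-treated cultures served as the reference for growth inhibition in a yeast strain carrying DNA damage repair alterations exposed to each compound.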

[7] = at 5.0 µM (retest, dose inferred, filed as 0.5)
[8] = at 50.0 µM (retest, dose inferred, filed as 5.0)

Measured: growth inhibition

COc1cccc(C2c3cc4c(cc3OC(N3CCOCC3)C2C)OCO4)c1 (configuration not stated)
inactive: [1]; [7] 25% | [1]; [8] 16% | [1]; at 50.0 µM -11.8% | [2]; [7] 14% | [2]; [8] 6% | [2]; at 50.0 µM -9.25% | [3]; [7] 9% | [3]; [8] 7% | [3]; at 50.0 µM 3.2% | [4]; [7] 11% | [4]; [8] 6% | [4]; at 50.0 µM 8.45% | [5]; [7] 26% | [5]; [8] 13% | [5]; at 50.0 µM 0.2% | [6]; [7] 20% | [6]; [8] 13% | [6]; at 50.0 µM -3.05%

COc1ccc(-c2c(COC(C)=O)c(COC(C)=O)c3n2CCC3)cc1
inactive: [1]; [7] -4% | [1]; [8] 34% | [2]; [7] -4% | [2]; [8] 19% | [3]; [7] -6% | [3]; [8] 23% | [4]; [7] -3% | [4]; [8] -4% | [5]; [7] -6% | [5]; [8] -3% | [6]; [7] -6% | [6]; [8] 40%
active: [1]; at 50.0 µM 98.5% | [2]; at 50.0 µM 99.1% | [3]; at 50.0 µM 98.9% | [4]; at 50.0 µM 97.8% | [5]; at 50.0 µM 98.8% | [6]; at 50.0 µM 98.8%

CC(=O)Oc1cccc2c(C(=O)CCl)ccnc12
active: [1]; [7] 87% | [1]; [8] 99% | [1]; at 50.0 µM 99.1% | [2]; [7] 86% | [2]; [8] 99% | [2]; at 50.0 µM 95% | [3]; [7] 96% | [3]; [8] 99% | [3]; at 50.0 µM 99.2% | [4]; [8] 99% | [4]; at 50.0 µM 92% | [5]; [7] 90% | [5]; at 50.0 µM 95.3% | [6]; [7] 73% | [6]; [8] 99% | [6]; at 50.0 µM 98.8%
inactive: [4]; [7] 15% | [5]; [8] 18%

O=C(CNC(=O)Nc1ccc(NC(=O)NCC(=O)Nc2ccc(C3=NCCN3)cc2)cc1)Nc1ccc(C2=NCCN2)cc1
active: [1]; at 50.0 µM 98.2% | [2]; at 50.0 µM 88.4% | [3]; at 50.0 µM 98.8% | [5]; at 50.0 µM 96.4% | [6]; at 50.0 µM 95.2%
inactive: [1]; [7] 3% | [1]; [8] -2% | [2]; [7] -16% | [2]; [8] -3% | [3]; [7] 2% | [3]; [8] -3% | [4]; [7] 5% | [4]; [8] 5% | [4]; at 50.0 µM 30.7% | [5]; [7] 0% | [5]; [8] -5% | [6]; [7] 4% | [6]; [8] 20%

C/C(=C/C(=O)N1c2ccccc2CC1c1c[nH]c2ccccc12)C(=O)O (configuration not stated)
inactive: [1]; [7] -1% | [1]; [8] 39% | [1]; at 50.0 µM 62.1% | [2]; [7] -8% | [2]; [8] 5% | [2]; at 50.0 µM -2.65% | [3]; [7] -3% | [3]; [8] 33% | [3]; at 50.0 µM 46.9% | [4]; [7] -79% | [4]; [8] 8% | [4]; at 50.0 µM -0.65% | [5]; [7] -4% | [5]; [8] 20% | [5]; at 50.0 µM 17.1% | [6]; [7] -2% | [6]; [8] 15% | [6]; at 50.0 µM 40.9%

CCOC(=O)Nc1cc2c(cc1Br)-c1ccccc1C2O (configuration not stated)
inactive: [1]; [7] -1% | [1]; [8] -3% | [1]; at 50.0 µM 10% | [2]; [7] -3% | [2]; [8] 12% | [2]; at 50.0 µM -5.6% | [3]; [7] -7% | [3]; [8] 1% | [3]; at 50.0 µM 10.4% | [4]; [7] -2% | [4]; [8] 27% | [4]; at 50.0 µM -2.85% | [5]; [7] 68% | [5]; at 50.0 µM 69.4% | [6]; [7] -2% | [6]; [8] 7% | [6]; at 50.0 µM 18.7%
active: [5]; [8] 95%

CN(C)/C(N)=N\c1nc2ccc(Cl)cc2s1
inactive: [1]; [7] -13% | [1]; [8] 15% | [1]; at 50.0 µM 10.9% | [2]; [7] -4% | [2]; [8] -17% | [2]; at 50.0 µM 11.4% | [3]; [7] -17% | [3]; [8] 4% | [3]; at 50.0 µM 8.3% | [4]; [7] -20% | [4]; [8] -10% | [4]; at 50.0 µM 15.9% | [5]; [7] -1% | [5]; [8] 12% | [5]; at 50.0 µM -11.1% | [6]; [7] -3% | [6]; [8] 48% | [6]; at 50.0 µM 9.05%

CCC[CH2][Sn]([CH2]CCC)([O]C(=O)Cc1ccc(F)cc1)[O]C(=O)Cc1ccc(F)cc1
inactive: [1]; [7] 27% | [1]; [8] 27% | [2]; [7] 30% | [2]; [8] 30% | [3]; [7] 27% | [3]; [8] 27% | [4]; [7] 16% | [4]; [8] 16% | [5]; [7] 21% | [5]; [8] 21% | [6]; [7] 14% | [6]; [8] 14%
active: [1]; at 50.0 µM 86.7% | [2]; at 50.0 µM 81.5% | [3]; at 50.0 µM 83.3% | [4]; at 50.0 µM 78.1% | [5]; at 50.0 µM 76% | [6]; at 50.0 µM 76.2%

CC1(C)CCCC12C=NCC2 (configuration not stated)
inactive: [1]; [7] 2% | [1]; [8] 16% | [1]; at 50.0 µM 17.8% | [2]; [7] -2% | [2]; [8] 18% | [2]; at 50.0 µM -1.15% | [3]; [7] -1% | [3]; [8] 11% | [3]; at 50.0 µM 31.9% | [4]; [7] 1% | [4]; [8] 1% | [4]; at 50.0 µM -3.95% | [5]; [7] 2% | [5]; [8] 10% | [5]; at 50.0 µM 43.1% | [6]; [7] -28% | [6]; [8] 27% | [6]; at 50.0 µM 22.9%

Source: PubChem BioAssay (NCI)
